Gli-Sufu antag = Gli-Sufu pathway antagonists, primary screen, luciferase luminescence, Sufu-KO-LIGHT cells, uHTS. 340,000 tested, 0.74% active. Sufu-KO-LIGHT fibroblasts, Gli luciferase reporter luminescence. inhibition, % at 5 µM. AID 588413, 2011;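 active means inhibition above about 55%, limit read from the data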;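 further: 0% = DMSO-treated cells and 100% = wells with medium but no cells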
Jurkat NFkB inh = inhibitors of induced NF-kB luciferase reporter, primary screen, TCR NF-kB activation inhibitor project, cell-based, luminescence, uHTS. inhibition, % at 4 µM. Jurkat, PMA/ionomycin-induced NF-kB luciferase reporter. 330,000 tested, 0.53% active. AID 435003, 2010; in the data active means inhibition above about 50%
GalR3 antagonist = GalR3 antagonists in HEK293 cells, primary screen, cell-based, fluorescence readout; Galanin receptor type 3 (Homo sapiens), O60755; HEK293 GalR3-CNG cAMP membrane potential fluorescence; galR3 body fused to GalR1 C-terminus; inhibition, % at 3 µM; 360,000 tested, 0.44% active;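 active means inhibition above the screen-wide average plus 3 SD, cut at about 13% in these data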;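 further: forskolin and galanin both at EC90 stimulate the cells; cAMP rise reported by CNG channel membrane potential dye signal; 0% = forskolin plus galanin with DMSO and 100% = forskolin alone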
Target sequence (O60755 1-299 limits assumed): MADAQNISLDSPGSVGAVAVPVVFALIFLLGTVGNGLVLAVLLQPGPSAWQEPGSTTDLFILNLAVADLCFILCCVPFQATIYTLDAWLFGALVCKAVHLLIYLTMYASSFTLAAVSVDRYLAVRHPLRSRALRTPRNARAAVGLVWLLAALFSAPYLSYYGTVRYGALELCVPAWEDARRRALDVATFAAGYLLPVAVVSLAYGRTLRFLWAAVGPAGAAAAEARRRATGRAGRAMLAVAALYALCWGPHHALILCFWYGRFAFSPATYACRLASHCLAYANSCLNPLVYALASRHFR
NR2F2 inh = NR2F2 transcriptional activity inhibitors, primary screen, cell-based, luciferase reporter, HEK293T, luminescence. inhibition, % at 8.6 µM. 370,000 tested, 0.7% active. HEK293T NGFI-A luciferase reporter. AID 686940, 2013. COUP transcription factor 2 (Homo sapiens), P24468;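 active means inhibition above a per-plate cutoff, mean inhibition of test wells between control levels plus 3 SD, cut at about 38% in these data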;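 further: cells cotransfected with COUP-TFII expression vector driving the NGFI-A reporter; 0% = median of COUP-TF2 test wells and 100% = reporter-only cells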
697 NFkB inh = inhibitors of PMA/ionomycin-induced NF-kB reporter, 697 cells, primary screen, B-cell NF-kB inhibitor project, cell-based, luminescence, uHTS | 330,000 tested, 0.33% active | AID 435022, 2010 | 697 B-cell NF-kB luciferase reporter, 16 h | inhibition, % at 4 µM; in the data active means inhibition above about 35%
697 NFkB conf = PMA/ionomycin-induced NF-kB reporter inhibitors, 697 retest, confirmation, B-cell NF-kB inhibitor project, cell-based, luminescence, single concentration | shares compounds with 697 NFkB inh | 697 B-cell NF-kB luciferase, 16 h | inhibition, % at 4 µM | 2,000 tested, 35% active | AID 449746, 2010; in the data active means inhibition mostly above about 28%, no sharp cut-off; inactive means mostly below about 22%
Numbers without * were called inactive; i = inactive; nt = no result shown. This is a sample that favours compounds with a hit; in the whole collection about 2% have one here.

SMILES	Gli-Sufu antag	Jurkat NFkB inh	GalR3 antagonist	NR2F2 inh	697 NFkB inh	697 NFkB conf
COc1ccc(CN(CCN2CCOCC2)C(=O)c2cc(F)cc(F)c2)cc1OC	nt	nt	nt	-28.7	nt	nt
O=C(OC12CCCN(C1)/C(=C/c1cccnc1)C2)c1ccco1 (stereo not given)	nt	nt	nt	-7.6	nt	nt
C=CCOC(=O)N1CCN(C(=O)c2ccc3c(c2)nc(C)n3C2CCCC2)CC1	nt	nt	nt	12.8	nt	nt
O=C(Cn1nnc(-c2ccncc2)n1)Nc1ccc(F)cc1F	nt	nt	nt	-6.0	nt	nt
O[C@H](COc1ccccc1)CN1CCC(C(O)(c2ccccc2)c2ccccc2)CC1	nt	nt	nt	-2.4	nt	nt
CN(c1ccc(F)cc1)S(=O)(=O)c1ccc(Cl)c(C(=O)Nc2ccncc2)c1	46.6	18.9	-7.1	24.4	-78.4	nt
CC(=O)NC1=NN(C(C)=O)C(C)(c2ccc3ccccc3c2)S1 (stereo not given)	4.2	0.7	1.7	1.6	-1.8	nt
CCCCCCCCN1C(=O)[C@@H](CC(=O)NCCCOCCCC)C[C@@]2(C(=O)OC)C1=C[C@H](COCc1ccccc1)O[C@@H]2C	nt	nt	nt	-10.2	nt	nt
Cc1ccc2c(c1)N(C)/C(=C/c1cccc[n+]1CCO)S2	39.8	33.0	-9.4	22.3	-17.0	nt
O=C(OC12CCCN(C1)/C(=C/c1ccccc1)C2)c1cccc(F)c1 (stereo not given)	nt	nt	nt	-4.2	nt	nt
CCOc1ccc(/C=C2\SC(=S)N(CCC(=O)Nc3cccc(C(=O)O)c3)C2=O)cc1	18.6	28.6	-8.8	-25.1	68.3*	67.9*
CC(=O)c1sc(NC(=O)c2ccc(C)c(C)c2)nc1C	-81.8	-117.8	-5.2	-44.5	-138.0	nt
O=C1CCN(S(=O)(=O)c2ccccc2)CCN1CCOCc1ccc(C(F)(F)F)cc1	8.5	2.6	-5.9	20.5	15.5	nt
CCOC(=O)c1c(NC(=O)c2c(-c3ccccc3)noc2C)sc(C)c1-c1ccccc1	-6.7	-28.2	-3.3	-93.4	i	i
Cc1cc(C(=O)COC(=O)c2cccn2C)c(C)n1Cc1ccco1	-76.5	-132.8	-9.0	-12.3	-304.8	-240.1
CCOCCCNC(=O)CSCc1nc(-c2ccc(SC)cc2)oc1C	31.3	3.9	-6.1	11.8	22.9	nt
CC(=O)O[C@H]1CC[C@@]2(C)C(CCC3C2CC[C@]2(C)OC(=O)CCC32)C1 (stereo not given in full)	6.6	-6.5	-4.5	4.6	20.3	nt
CC1=CC(C)(C)Nc2ccc(OC(=O)c3cccnc3)cc21	5.0	-14.2	-3.5	8.7	66.3*	61.9*
Cn1c(=N)n(CC(=O)c2ccc(Br)cc2)c2ccccc21	-56.4	-91.6	-7.3	-54.1	-344.3	-283.2
CC1=CC(C)(C)Nc2ccc(OC(=O)C(C)N3C(=O)c4ccccc4C3=O)cc21 (stereo not given)	9.3	5.3	-1.8	17.6	66.6*	54.6*
Cn1c(=O)c2c(SCC(=O)Nc3ccccc3F)nc(-c3ccccc3F)nc2n(C)c1=O	6.9	7.2	-1.4	-8.8	47.6*	12.2*
O=C(Nc1ccc2c(c1)OCCO2)c1ccc(Cl)c([N+](=O)[O-])c1	-14.5	-18.9	0.5	-45.8	-72.2	nt
COc1cc(-c2nc3ccc(N4CCN(C)CC4)cc3[nH]2)cc(OC)c1OC	27.5	-31.8	0.3	-91.5	37.8*	31.4*
O=C(CSc1nnc(-c2cccnc2)n1C1CCCCC1)NC1CCCCCC1	nt	nt	nt	-12.1	nt	nt
CCc1ccc(/C=C2/SC(=S)N(CCC(=O)Nc3cccnc3)C2=O)cc1	0.3	22.3	-0.7	19.3	77.2*	67.3*
O=C(N[C@@H](Cc1cccnc1)C(=O)N1CCC[C@H]1C(=O)NCCc1ccccc1Cl)C1CCCC1	nt	nt	-0.2	-2.8	nt	nt
COc1ccc(CN2C(=O)N3Cc4ccc(C)cc4C3CS2(=O)=O)cc1 (stereo not given)	nt	nt	nt	-8.3	nt	nt
CC(=O)CC[C@H]1CC[C@]2(CCCN(C(=O)c3ccno3)C2)O1	nt	nt	nt	0.7	nt	nt
CCC(C)NC(=O)c1ccc(-n2c(=S)[nH]c3ccccc3c2=O)cc1 (stereo not given)	-1.3	14.3	-0.1	7.8	40.6*	0.6

Screening data as filed in PubChem BioAssay.
